Shown are actives, neighbours in structure and some others; about 3.8% of the full set was active somewhere.
HepG2 tox-1 – counter-screen for TGF-b inhibitors: cytotoxicity in HepG2 cells; HepG2 CAGA-GFP viability, ATP luminescence, 18 h; Potency, µM (top dose mostly 46.1 µM), inactives show at the highest dose activity change, negative = cytotoxicity, usual class: cytotoxic; 410,000 tested, 0.76% active
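HepG2 CAGA-GFP cells (1000/well, DMEM with 1% FBS) received compound, then TGF-beta at 500 pg/mL final, and were incubated 18 hours at 37 degrees C. Viability was read by CellTiter-Glo luminescence. Media-only wells were set as complete cell-killing and DMSO as no toxicity.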
S2 tox – viability counter-screen for ATXN expression inhibitors. S2 cells (HEK-293 line with an ATXN2-luciferase reporter) viability, CellTiter-Fluor protease fluorescence, 24 h. 400,000 tested, 0.49% active. Potency, µM (doses to about 56.7 µM), actives largely listed as cytotoxic; also: nearly all actives have a fitted effect of over 40% in size
Nrf2 inh – inhibitors of Nrf2 signaling. 360,000 tested, 2.1% active. A549 ARE-Fluc reporter, luciferase luminescence, 18-24 h. Potency, µM (series often up to 46 µM), for the others: at the highest dose activity change, negative = inhibition, usual class: inhibitors; also: % is scaled to controls: 0 for no effect and ±100 for the full control effect; nearly all actives have a fitted effect of over 60% in size
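Two sequential reads on A549 ARE_Fluc cells exposed to compound for 18-24 h: a CellTiter-Fluor fluorescence read for viability, then a luciferase luminescence read for Nrf2/ARE activity.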
TGFb inhibitor – inhibitors of TGF-b signaling | HepG2 CAGA-GFP TGF-b/SMAD3 reporter, GFP fluorescence, 18 h; TGF-beta stimulated, 500 pg/mL final | Potency, µM (series often up to 46.1 µM), inactives show top-dose activity, negative = inhibition, usual class: inhibitors | 410,000 tested, 1.2% active | AID 588855; also: % is scaled to controls: 0 for no effect and ±100 for the full control effect; nearly all actives have a fitted effect of over 65% in size
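Read-out: total well GFP (ex488/em500-530) summed from mean per-cell fluorescence. Cells: HEPG2 CAGA-GFP, 1% FBS DMEM, 18 h at 37 degrees C with 500 pg/mL final TGF-beta. Unstimulated wells served as the full-inhibition control; stimulated DMSO wells = 0%.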
A549 viability – counter-screen for Nrf2 inhibitors: cytotoxicity in A549 cells | 390,000 tested, 0.16% active | Potency, µM (top dose mostly 46 µM), without a hit: at the top dose activity change, negative = cytotoxicity, usual class: inhibitors | AID 504648 | A549 ARE-Fluc cells, CellTiter-Fluor viability, 18-24 h; also: % is scaled to controls: 0 for no effect and ±100 for the full control effect
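A549 ARE-Fluc cells in 5% FBS OPTI-MEM, 5000 cells/well, rested 2 h then exposed to compounds in concentration-response for 18-24 h at 37 °C. Viability by CellTiter-Fluor fluorescence (Ex 405/Em 525) after 30 min; luciferase luminescence (BugLite, 15 min, RT) read afterwards.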
ATXN2 expr inh – ATXN2 expression inhibition; Potency, µM (titrated, usually from 57 µM), inactives show at the highest dose activity change, negative = inhibition, most hits filed as inhibitors; 360,000 tested, 0.72% active; HEK-293 ATXN2-luciferase reporter, luminescence, 24 h; also: % is scaled to controls: 0 for no effect and ±100 for the full control effect; nearly all actives have a fitted effect of over 55% in size
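qHTS (up to 57 uM final) was run with 24 h compound exposure of reporter cells at 37 °C. Each well was multiplexed: SteadyGlo luminescence measured ATXN2-luciferase expression after a fluorogenic Gly-Phe-AFC viability readout (25 uM final).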
TGFb confirm – confirmation of TGF-b signaling inhibitors in HepG2 reporter cells. AID 720534. 1,600 tested, 63% active. HepG2 CAGA-GFP TGF-b reporter, GFP fluorescence, 18 h; cells stimulated with TGF-beta, 500 pg/mL. shares compounds with TGFb inhibitor. Potency, µM (top dose mostly 46.1 µM), inactives show top-dose activity, negative = inhibition, usual class: inhibitors; also: % is scaled to controls: 0 for no effect and ±100 for the full control effect; nearly all actives have a fitted effect of over 65% in size
HepG2 tox-2 – toxic to HepG2 cells in TGF-b counterscreen; HepG2 CAGA-GFP viability, ATP luminescence, 18 h; cells stimulated with TGF-beta, 500 pg/mL; shares compounds with TGFb inhibitor; 1,600 tested, 27% active; AID 720535; Potency, µM (doses to about 46.1 µM), inactives show at the highest dose activity, negative = cytotoxicity, actives largely listed as inhibitors; also: % is scaled to controls: 0 for no effect and ±100 for the full control effect; nearly all actives have a fitted effect of over 70% in size
CCL64 TGFb inh – blocks TGF-b signaling in CCL64 reporter cells; 1,600 tested, 41% active; shares compounds with TGFb inhibitor; AID 720536; CCL64 CAGA-GFP reporter, TGF-b stimulated, GFP fluorescence, 18 h; Potency, µM (series often up to 46.1 µM), for the others: at the highest dose activity, negative = inhibition, usual class: inhibitors; also: nearly all actives have a fitted effect of over 65% in size
TGFb COP inh – TGF-b inhibition validated with COP promoter. HepG2 COP-GFP TGF-b reporter, GFP fluorescence, 18 h; cells stimulated by added recombinant TGF-beta. Potency, µM (doses to about 46.1 µM), without a hit: at the highest dose activity, negative = inhibition, most hits filed as inhibitors. shares compounds with TGFb inhibitor. 1,600 tested, 3% active; also: nearly all actives have a fitted effect of over 70% in size
Active calls of the source: *; i = inactive; ? = inconclusive; . = no result given; [ ] = another dose, or the depositor's remark. Calls follow the shape of the dose curve; as a rule, active = well fitted curve in the direction sought with a large enough effect; inconclusive = small, poorly fitted or top-dose-only effect, or another doubt; inactive = no such curve, though single readings can be large; an effect the other way counts as inactive or inconclusive. Potency is read from the fitted curve at half-maximal effect.

SMILES | HepG2 tox-1 | S2 tox | Nrf2 inh | TGFb inhibitor | A549 viability | ATXN2 expr inh | TGFb confirm | HepG2 tox-2 | CCL64 TGFb inh | TGFb COP inh
COc1ccc(C(=O)NCCN(C)C)c2nc3ccccc3cc12 | 9% | ? | ? | 7.1µM* | ? | 3.4µM* | 10µM* | 4.6µM* | ? | 39%
Oc1ccccc1CNCCCN1CCOCC1 | 3% | ? | 2% | -16% | -3% | -3% | . | . | . | .
O=C(c1cc(S(=O)(=O)Nc2ccccc2F)c(Cl)cc1Cl)N1CCN(CCO)CC1 | -12% | i | ? | ? | ? | . | -2% | -1% | ? | -2%
Cc1ccc(C)c(NS(=O)(=O)c2cc(C(=O)NCCC3=CCCCC3)ccc2C)c1 | -15% | ? | 21µM* | 20µM* | ? | ? | ? | ? | ? | 37%
CC1CCCC(C)N1C(=O)Cn1cc(/C=C2/C(=O)Nc3ccccc32)c2ccccc21 (stereo not given) | -17% | ? | 18µM* | 6.3µM* | 16µM* | ? | ? | -21% | ? | 2%
ON=C1c2cc(OCCN3CCCCC3)ccc2-c2ccc(OCCN3CCCCC3)cc21 | -53% | ? | 2% | ? | ? | ? | . | . | . | .
Cc1ccnc2c(Cl)c(Cl)ccc12 | 4% | . | . | 0% | . | . | . | . | . | .
CC1(C)Cc2c(cnn2-c2ccccc2)-c2c1c1ccccc1n2CC(O)CBr (stereo not given) | -61% | ? | . | ? | -19% | -11% | ? | -26% | ? | 20%
COCCC1CCCCN1Cc1nc(N2CCCC2)c2cc(OC)c(OC)cc2n1 (stereo not given) | . | i | . | . | . | . | . | . | . | .
CCN(CC(=O)Nc1ccccc1C(F)(F)F)C(=O)c1ccccc1OCc1ccc(F)cc1 | -6% | ? | -4% | -27% | 0% | -3% | . | . | . | .
COc1ccc(CCNC(=O)CNS(=O)(=O)c2ccc(Cl)cc2)cc1 | -7% | i | -10% | ? | -1% | -3% | -5% | 4% | 2% | -16%
COCCN(Cc1cc2cc3c(cc2nc1Cl)OCO3)C(=O)c1ccc(C)cc1 | -24% | i | ? | ? | -1% | . | ? | -13% | 7% | 10%
CCCCCCn1c(SCCCC)nc2c1c(=O)[nH]c(=O)n2C | 3% | i | -9% | 9% | -4% | 0% | . | . | . | .
CC1=C(C(=O)N2CCOCC2)CC(CC(=O)NCCCN(C)C)C(=O)N1CCCN1CCCC1=O (stereo not given) | . | i | . | . | . | 4% | . | . | . | .
Cc1cc(C)c2cc(C(=O)N3CCC(C(=O)c4ccc(F)cc4)CC3)[nH]c2c1 | -6% | i | ? | 11µM* | ? | -26% | 9.2µM* | -24% | ? | 14%
NC1=C(Br)C(=O)c2ncccc2C1=O | 2.8µM* | 13µM* | 10µM* | 2.8µM* | 16µM* | 5.3µM* | 1.2µM* | 3.3µM* | 4.6µM* | 4.6µM*
NC(=O)c1sc(-c2ccsc2)cc1NS(=O)(=O)c1ccc(C(F)(F)F)cc1 | -24% | i | 15µM* | ? | -16% | -27% | 23µM* | ? | ? | 74%
COc1cccc(CNc2nc3cc(-c4ccc(C)cc4)sc3c(=O)n2C)c1OC | -1% | i | . | 10µM* | . | -2% | 2.6µM* | ? | 12µM* | 3%
CN(CC(=O)Nc1cccc(F)c1)C(=O)c1cccc(S(=O)(=O)N2CC3(C)CC2CC(C)(C)C3)c1 (stereo not given) | -21% | ? | -11% | 11µM* | -15% | -1% | 16µM* | -29% | ? | 47%
CCOC(=O)c1ccc(-n2[nH]c(-c3ccccc3)cc2=O)cc1 | 10µM* | i | ? | ? | ? | ? | 16µM* | ? | ? | 45%
Cc1ccn2c(=O)c(C(=O)NCCc3ccc(S(N)(=O)=O)cc3)c(O)nc2c1 | -11% | i | 11% | -1% | 1% | -9% | . | . | . | .
CCCCCCCCCCCCCCCC[n+]1ccc(C)cc1 | -89% | . | . | ? | . | . | . | . | . | .
COc1ccccc1OCCSc1nc2ccccc2n1CCC(=O)O | -11% | i | -4% | -8% | 5% | 6% | . | . | . | .
CN(C)/C=C/C(=O)c1ccc(Br)s1 | -3% | i | 3% | 3% | -14% | -6% | . | . | . | .
COc1ccc(Nc2c(C3CC3)nc3nc(C)cc(C)n23)cc1 | . | ? | . | . | . | -3% | . | . | . | .
O=C(Nc1cccc2ccccc12)c1ccc([N+](=O)[O-])s1 | 11µM* | i | -19% | 8.9µM* | 1% | . | 16µM* | 26µM* | ? | 50%
Cc1ccccc1CN(CC(=O)Nc1cccc([N+](=O)[O-])c1)S(=O)(=O)c1ccc(Cl)cc1 | -28% | ? | ? | 11µM* | -28% | -35% | 10µM* | ? | 2.3µM* | 71%
